Assay results from the supplement of paper PMC11732987, “Enantioselective OTUD7B fragment discovery through chemoproteomics screening and high-throughput optimisation” (Communications Chemistry, 2025).

How the values were obtained:
Test in all cases: log2 ratio of Biotin-Ahx-Ub-VS probe labelling (fragment/DMSO); higher = less target engagement (more negative = stronger competition), active = hit call of the paper (q ≤ 0.05, log2 ratio ≤ -1)
Conditions in all cases: compound concentration: 200 uM; treatment time: 3 h
OTUD6B = target: T1, OTUD6B (UniProt Q8N6M0)
T1 sequence (whole entry): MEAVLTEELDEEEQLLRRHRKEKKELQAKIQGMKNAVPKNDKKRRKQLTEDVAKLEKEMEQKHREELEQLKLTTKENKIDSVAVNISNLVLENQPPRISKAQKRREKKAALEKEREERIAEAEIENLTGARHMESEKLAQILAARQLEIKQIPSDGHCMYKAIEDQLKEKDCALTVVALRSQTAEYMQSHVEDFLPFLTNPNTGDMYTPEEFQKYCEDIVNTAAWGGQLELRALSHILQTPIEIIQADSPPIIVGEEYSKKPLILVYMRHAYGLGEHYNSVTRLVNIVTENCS
How it was run: (§1)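 Fragment (200 µM) or vehicle was incubated for 3 h with triplicate HEK293T lysate samples of 495 µg, which were then treated with Biotin-Ahx-Ub-VS at 0.5 µM final for 1 h. Labelled DUBs were enriched on NeutrAvidin, digested with LysC and trypsin, and analysed by diaPASEF LC-MS/MS. Values are average log2 fragment/vehicle ratios from an unpaired t-test on global-median-normalised Spectronaut label-free quantities, using proteins with ≥2 unique peptides.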

OTUD7B = target: T2, OTUD7B (UniProt Q6GQQ9)
T2 sequence (whole entry): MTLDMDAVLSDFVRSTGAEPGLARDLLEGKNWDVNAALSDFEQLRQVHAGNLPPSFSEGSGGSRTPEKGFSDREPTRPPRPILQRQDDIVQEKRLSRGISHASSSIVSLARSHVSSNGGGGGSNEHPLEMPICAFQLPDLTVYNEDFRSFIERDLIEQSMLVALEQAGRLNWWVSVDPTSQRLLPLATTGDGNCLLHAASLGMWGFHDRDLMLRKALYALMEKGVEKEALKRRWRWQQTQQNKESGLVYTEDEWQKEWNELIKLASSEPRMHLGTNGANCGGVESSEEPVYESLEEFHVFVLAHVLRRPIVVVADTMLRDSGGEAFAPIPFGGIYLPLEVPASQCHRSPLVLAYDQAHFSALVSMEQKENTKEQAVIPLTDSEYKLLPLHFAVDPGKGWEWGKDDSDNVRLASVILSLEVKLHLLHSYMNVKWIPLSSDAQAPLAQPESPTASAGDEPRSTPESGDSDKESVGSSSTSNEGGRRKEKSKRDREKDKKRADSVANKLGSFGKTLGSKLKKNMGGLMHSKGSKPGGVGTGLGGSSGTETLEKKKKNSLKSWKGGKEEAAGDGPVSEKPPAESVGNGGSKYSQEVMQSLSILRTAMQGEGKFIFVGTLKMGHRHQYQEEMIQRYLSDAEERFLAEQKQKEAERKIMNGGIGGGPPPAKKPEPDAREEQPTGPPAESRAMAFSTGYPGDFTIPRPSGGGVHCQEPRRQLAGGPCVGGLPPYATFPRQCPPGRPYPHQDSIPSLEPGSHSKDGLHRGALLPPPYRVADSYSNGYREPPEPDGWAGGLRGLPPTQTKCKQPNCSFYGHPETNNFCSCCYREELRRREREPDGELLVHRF
How it was run: as §1

PRPF8 = PRPF8 (UniProt Q6P2Q9)
How it was run: as §1

PSMD7 = target: T3, PSMD7 (UniProt P51665)
T3 sequence (whole entry): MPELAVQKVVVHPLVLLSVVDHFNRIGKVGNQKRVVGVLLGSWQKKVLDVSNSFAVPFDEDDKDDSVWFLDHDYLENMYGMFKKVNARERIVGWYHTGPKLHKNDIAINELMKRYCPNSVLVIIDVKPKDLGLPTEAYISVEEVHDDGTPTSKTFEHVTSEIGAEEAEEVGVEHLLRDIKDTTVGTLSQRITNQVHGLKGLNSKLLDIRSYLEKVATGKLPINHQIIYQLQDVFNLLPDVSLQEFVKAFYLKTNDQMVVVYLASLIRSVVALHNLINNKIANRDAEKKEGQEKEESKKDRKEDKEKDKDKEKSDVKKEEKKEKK
How it was run: as §1

UCHL1 = UCHL1 (UniProt P09936)
Sequence of UCHL1 (P09936 whole entry, looked up): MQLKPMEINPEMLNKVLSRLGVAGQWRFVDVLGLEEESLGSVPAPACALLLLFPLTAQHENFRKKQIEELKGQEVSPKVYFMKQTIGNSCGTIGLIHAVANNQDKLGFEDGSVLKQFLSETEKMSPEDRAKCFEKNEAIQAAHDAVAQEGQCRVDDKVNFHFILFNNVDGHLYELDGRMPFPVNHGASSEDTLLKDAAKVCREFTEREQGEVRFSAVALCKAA
How it was run: as §1

UCHL3 = target: T4, UCHL3 (UniProt P15374)
T4 sequence (whole entry): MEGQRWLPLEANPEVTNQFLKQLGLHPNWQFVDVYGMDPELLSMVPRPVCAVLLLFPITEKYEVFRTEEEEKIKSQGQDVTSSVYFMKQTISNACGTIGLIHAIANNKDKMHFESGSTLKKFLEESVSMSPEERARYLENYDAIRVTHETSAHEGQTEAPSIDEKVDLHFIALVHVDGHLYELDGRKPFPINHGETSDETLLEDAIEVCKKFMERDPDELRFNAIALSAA
How it was run: as §1

UCHL5 = target: T5, UCHL5 (UniProt Q9Y5K5)
T5 sequence (whole entry): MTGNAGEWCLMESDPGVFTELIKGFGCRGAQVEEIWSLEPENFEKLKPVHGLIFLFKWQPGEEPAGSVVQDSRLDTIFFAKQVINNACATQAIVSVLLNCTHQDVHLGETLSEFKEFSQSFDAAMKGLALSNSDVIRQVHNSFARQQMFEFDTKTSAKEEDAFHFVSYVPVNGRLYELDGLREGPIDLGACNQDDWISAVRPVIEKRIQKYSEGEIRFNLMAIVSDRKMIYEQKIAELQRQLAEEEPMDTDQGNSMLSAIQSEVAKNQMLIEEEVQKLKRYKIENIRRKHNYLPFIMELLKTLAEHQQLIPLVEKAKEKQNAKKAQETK
How it was run: as §1

USP10 = USP10 (UniProt Q14694)
Sequence of USP10 (Q14694 whole entry): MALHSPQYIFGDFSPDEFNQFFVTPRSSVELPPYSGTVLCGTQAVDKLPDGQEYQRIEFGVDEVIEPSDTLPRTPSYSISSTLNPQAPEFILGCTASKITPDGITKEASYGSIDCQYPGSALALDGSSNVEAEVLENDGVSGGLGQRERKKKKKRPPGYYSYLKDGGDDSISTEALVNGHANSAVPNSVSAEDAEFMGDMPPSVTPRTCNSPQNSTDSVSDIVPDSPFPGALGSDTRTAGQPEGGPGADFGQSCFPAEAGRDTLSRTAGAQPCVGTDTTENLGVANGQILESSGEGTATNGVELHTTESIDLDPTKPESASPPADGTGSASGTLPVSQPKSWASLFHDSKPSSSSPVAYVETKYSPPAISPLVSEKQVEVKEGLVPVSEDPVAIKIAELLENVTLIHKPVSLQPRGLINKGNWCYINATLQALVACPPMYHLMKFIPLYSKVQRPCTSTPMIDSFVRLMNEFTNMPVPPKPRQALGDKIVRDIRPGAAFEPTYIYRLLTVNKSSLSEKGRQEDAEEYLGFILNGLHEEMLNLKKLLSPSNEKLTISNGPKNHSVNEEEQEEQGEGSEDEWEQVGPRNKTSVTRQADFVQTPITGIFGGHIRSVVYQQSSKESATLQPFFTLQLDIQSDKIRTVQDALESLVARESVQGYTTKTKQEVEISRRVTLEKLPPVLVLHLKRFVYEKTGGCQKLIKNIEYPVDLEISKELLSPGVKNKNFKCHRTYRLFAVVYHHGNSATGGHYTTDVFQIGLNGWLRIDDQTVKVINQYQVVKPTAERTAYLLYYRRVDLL
How it was run: as §1

USP15 = target: T6, USP15 (UniProt Q9Y4E8)
T6 sequence (whole entry): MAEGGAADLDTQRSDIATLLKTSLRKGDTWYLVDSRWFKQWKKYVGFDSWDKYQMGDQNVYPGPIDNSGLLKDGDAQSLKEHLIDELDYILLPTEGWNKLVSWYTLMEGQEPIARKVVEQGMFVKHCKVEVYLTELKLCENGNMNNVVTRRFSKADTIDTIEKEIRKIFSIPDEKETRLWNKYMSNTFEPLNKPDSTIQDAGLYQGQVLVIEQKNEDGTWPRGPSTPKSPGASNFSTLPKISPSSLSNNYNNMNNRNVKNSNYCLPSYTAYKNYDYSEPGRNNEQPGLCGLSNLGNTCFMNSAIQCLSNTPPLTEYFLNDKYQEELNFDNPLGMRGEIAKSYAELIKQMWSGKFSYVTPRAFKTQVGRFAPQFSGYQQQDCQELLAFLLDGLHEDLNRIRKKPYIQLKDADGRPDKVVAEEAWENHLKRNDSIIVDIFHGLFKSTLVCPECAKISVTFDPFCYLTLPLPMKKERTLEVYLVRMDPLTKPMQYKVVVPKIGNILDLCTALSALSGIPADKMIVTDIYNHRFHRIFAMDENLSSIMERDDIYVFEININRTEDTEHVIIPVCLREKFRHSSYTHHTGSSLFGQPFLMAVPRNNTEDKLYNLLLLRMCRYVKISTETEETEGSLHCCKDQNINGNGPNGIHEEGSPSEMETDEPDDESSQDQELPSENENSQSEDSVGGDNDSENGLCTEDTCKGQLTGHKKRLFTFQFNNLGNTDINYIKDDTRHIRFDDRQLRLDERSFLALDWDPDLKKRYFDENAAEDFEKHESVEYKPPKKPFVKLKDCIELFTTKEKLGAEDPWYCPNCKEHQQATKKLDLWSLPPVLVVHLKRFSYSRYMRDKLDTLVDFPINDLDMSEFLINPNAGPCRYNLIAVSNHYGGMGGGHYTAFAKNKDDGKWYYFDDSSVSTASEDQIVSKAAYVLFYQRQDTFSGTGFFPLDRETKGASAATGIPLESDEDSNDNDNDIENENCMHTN
How it was run: as §1

USP16 = USP16 (UniProt Q9Y5T5)
Sequence of USP16 (Q9Y5T5 whole entry, looked up): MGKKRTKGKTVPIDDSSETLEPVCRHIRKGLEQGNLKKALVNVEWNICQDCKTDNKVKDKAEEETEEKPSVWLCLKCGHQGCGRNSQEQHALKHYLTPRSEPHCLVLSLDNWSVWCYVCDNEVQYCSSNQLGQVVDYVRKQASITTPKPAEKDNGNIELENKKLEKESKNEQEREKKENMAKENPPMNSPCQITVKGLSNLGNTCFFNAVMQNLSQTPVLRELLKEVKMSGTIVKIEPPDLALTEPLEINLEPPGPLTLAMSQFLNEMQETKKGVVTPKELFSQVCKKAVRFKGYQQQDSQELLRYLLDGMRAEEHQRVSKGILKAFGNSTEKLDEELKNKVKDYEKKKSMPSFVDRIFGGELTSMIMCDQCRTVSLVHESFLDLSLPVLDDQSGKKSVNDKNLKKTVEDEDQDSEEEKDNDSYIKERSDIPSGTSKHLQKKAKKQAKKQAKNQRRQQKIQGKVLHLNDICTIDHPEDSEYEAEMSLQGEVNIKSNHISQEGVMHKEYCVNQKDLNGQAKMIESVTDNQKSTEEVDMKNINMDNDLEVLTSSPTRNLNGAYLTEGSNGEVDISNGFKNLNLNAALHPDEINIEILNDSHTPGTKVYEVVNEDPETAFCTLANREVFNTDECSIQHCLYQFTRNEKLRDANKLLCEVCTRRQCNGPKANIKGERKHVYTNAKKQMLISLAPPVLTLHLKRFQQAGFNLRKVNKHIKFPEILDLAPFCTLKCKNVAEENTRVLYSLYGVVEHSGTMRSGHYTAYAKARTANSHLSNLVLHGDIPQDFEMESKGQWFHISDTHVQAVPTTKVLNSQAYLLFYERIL
How it was run: as §1

Measured: log2 ratio of Biotin-Ahx-Ub-VS probe labelling

Cl.O=C(CCl)N1CC(c2ccc(Br)cn2)C1
active: OTUD7B -1.18 | UCHL1 -1.41
inactive: OTUD6B -0.116 | PRPF8 0.0941 | PSMD7 -0.394 | UCHL3 -0.211 | UCHL5 -0.254 | USP10 -0.0353 | USP15 -0.409 | USP16 -0.253
